Furin inh: human furin inhibition; hit rate 0.061% among 220,000; P09958; inhibition, % at 20 µM or 30 µM; purified furin, fluorogenic substrate cleavage; AID 463115; in the data active means inhibition above about 25%
Calpain2 inh: blocks pig calpain II enzyme activity | purified calpain II, fluorogenic peptide substrate, 30 min | inhibition, % at 16 µM | hit rate 0.37% among 220,000 | AID 1236;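 active means inhibition above about 50%, limit read from the data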
EP2 antag: inhibitors of human EP2 prostaglandin E2 receptor; C6 glioma cells expressing human EP2, cAMP TR-FRET; cells stimulated with saturating PGE2; inhibition, % at 25 µM; hit rate 0.52% among 260,000; P43116;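 active means percent inhibition above 40 after rounding to a whole number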;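 further: rat C6 glioma host cells with rolipram phosphodiesterase inhibitor present; the protocol text gives 20 µM as final concentration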
Target sequence (P43116 whole entry, looked up): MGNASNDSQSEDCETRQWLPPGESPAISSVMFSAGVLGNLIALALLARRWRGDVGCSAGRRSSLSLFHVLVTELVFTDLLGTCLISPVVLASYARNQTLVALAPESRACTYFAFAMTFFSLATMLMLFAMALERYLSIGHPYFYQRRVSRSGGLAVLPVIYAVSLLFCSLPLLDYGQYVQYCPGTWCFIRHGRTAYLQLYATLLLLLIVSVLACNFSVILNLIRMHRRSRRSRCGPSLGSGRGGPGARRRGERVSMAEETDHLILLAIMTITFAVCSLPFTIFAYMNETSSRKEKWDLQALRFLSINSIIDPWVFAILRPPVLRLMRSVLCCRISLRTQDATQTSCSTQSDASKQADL
EP2 mod: EP2 receptor (human) modulation; EP2-expressing cells, cAMP HTRF FRET, PGE2 co-stimulation; P43116; induction, % at 25 µM; hit rate 0.83% among 260,000;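 active means compounds whose cAMP rise, as percent of the full-agonist control response, exceeds 60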;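 further: rat C6 glioma line stably carrying human EP2 under a CMV promoter; the protocol text gives 20 µM as final concentration; 100% = response of wells given 1 µM PGE2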
Efa HMGR inh: blocks class II HMG-CoA reductase of Enterococcus faecalis; purified E. faecalis HMGR, NADPH absorbance 340 nm kinetic; inhibition, % at 10 µM; hit rate 0.41% among 190,000; AID 1066;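 active means inhibition above a set limit, the median over all tested compounds plus 3 SD, cut at about 9.5% in these data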;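 further: enzyme runs in reverse so mevalonate oxidation gives rising NADPH absorbance; 0% = complete reaction with DMSO and 100% = background rate lacking mevalonate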
EP2 confirm: EP2 receptor cAMP induction, counter-screens negative; shares compounds with EP2 mod; C6 glioma EP2 cells, cAMP HTRF induction; plus low (about EC15) PGE2 agonist; calls only at 20 µM (by protocol); hit rate 47% among 1,300;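 active means cAMP induction above 50% in the main assay while under 30% in all four parallel counter assays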;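 further: rat C6 glioma cells stably expressing human EP2 receptor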
The depositor's hits bear a star; i = inactive; nt = not tested or not shown; + = active, no number; ! = a repeat was not active. Most compounds without a hit are left out; they make up all but 1.9% or so of the library.

SMILES | Furin inh | Calpain2 inh | EP2 antag | EP2 mod | Efa HMGR inh | EP2 confirm
CNC(=O)NC(=O)CSc1nc(-c2cccs2)c(C#N)c(=O)[nH]1 | -11 | -31 | 16 | 79* | -6 | i
CCCCOc1ccccc1Cn1c(=O)oc2ccc(C)cc21 | -18 | 5 | 3 | 79* | -4 | +
COc1ccc(CN2CCc3c(nc(N4CCCC(C)C4)[nH]c3=O)C2)cc1O (stereo not drawn) | nt | nt | 3 | -38 | nt | nt
CCCC(=O)Nc1sc2c(c1C(N)=O)CCC(C)C2 (stereo not drawn) | nt | nt | 11 | -15 | nt | nt
CC(c1cccs1)N(Cc1ccco1)C(=S)Nc1ccccc1Cl (stereo not drawn) | -18 | 16 | 11 | 57 | -1 | nt
Cc1ncc(-c2ccncc2)c(C2CCCN(C(=O)c3cnsc3)C2)n1 (stereo not drawn) | nt | nt | nt | -14 | nt | nt
Cc1cc(-c2cc(N)c(=O)n(CC(=O)NC3CC3)n2)c(C)o1 | nt | nt | 6 | -42 | nt | nt
COc1ccccc1/C=N/N(C(C)=O)c1nc(-c2ccc(F)cc2)cs1 | -3 | -4 | 3 | 73* | 6 | i
O=C(CSc1nc2ccccc2c(=O)n1CC1CCCO1)OC1CCCCC1 (stereo not drawn) | nt | nt | 2 | 38 | nt | nt
Cc1ccc(-n2c(Cc3cccc4ccccc34)n[nH]c2=S)c(C)c1 | -20 | 23 | 7 | 61* | -5 | +
COCCCN(C(=O)c1ccco1)c1nc(-c2cc(OC)ccc2OC)cs1 | -6 | -277 | 4 | 75* | -6 | +
COCC(=O)N1CCCN(c2nc3c(C)cccc3cc2C#N)CC1 | -16 | -176 | 9 | -22 | -1 | nt
CCOC(=O)C1CCCN(C(=O)c2ccc(C)cc2O)C1 (stereo not drawn) | -23 | -4 | 5 | 66* | 0 | i
Cc1nnc(SCC(=O)c2ccc(Br)cc2)s1 | -28 | -10 | 1 | -4 | -1 | nt
Cc1cc(NC(=O)c2ccc3c(c2)C(=O)N(C2CCCCC2)C3=O)no1 | -9 | 2 | 18 | 17 | -2 | nt
O=C(NC1CC2CCCC(C1)N2Cc1ccccc1)C12CC3CC(CC(C3)C1)C2 (stereo not drawn) | nt | nt | 6 | -17 | nt | nt
Cc1ccccc1CN1CCSc2sccc2C1=O | -26 | -8 | 1 | 62* | 5 | nt
Cc1cc(C)nc(NC(=O)CSc2nc3ccccc3o2)n1 | -17 | 20 | 10 | -10 | -3 | nt
O=C1/C(=C/c2cccnc2)SC(=NCc2ccccc2)N1Cc1ccccc1 | -3 | 36 | 1 | 66* | -1 | +
Cc1ccccc1NC(=O)CSc1nnc(COc2ccc(Br)cc2)n1C | nt | nt | 14 | -18 | nt | nt
COc1ccc(-c2cc(C(F)(F)F)nc(SCC(=O)Nc3cccc(C)c3C)n2)cc1OC | nt | nt | 18 | 13 | nt | nt
CCc1nc2ccccc2n1CC(O)COc1cc(C)ccc1Cl (stereo not drawn) | nt | nt | 8 | -39 | nt | nt
COc1nccnc1NS(=O)(=O)c1ccc(NC(=S)NC(=O)c2ccc(Cl)cc2)cc1 | nt | nt | 25 | -103 | nt | nt
CCOC(=O)c1cnc2c(c(C)nn2C)c1Oc1ccc(Cl)cc1 | -18 | -10 | 3 | 67* | -1 | +
Cc1c(F)cccc1NC(=O)CCCCCC1NC(=O)NC1C (stereo not drawn) | -17 | -25 | 9 | 77* | -4 | i
SMILES | Furin inh | Calpain2 inh | EP2 antag | EP2 mod | Efa HMGR inh | EP2 confirm
CNc1ncc(C(=O)c2ccc(-c3ccccc3)cc2)s1 | -29 | -12 | 4 | 6 | nt | nt
COc1ccc(Oc2cc(C(F)(F)F)nc(N(C)C)n2)cc1 | -23 | 0 | 7 | 65* | 3 | i
O=C(COc1ccccc1)N(Cc1ccccc1)c1nc(-c2ccccc2)cs1 | -12 | 17 | 11 | -4 | -6 | nt
CCCC(=O)Nc1sc2c(c1C(N)=O)CCCCC2 | nt | nt | 12 | -25 | nt | nt
COc1ccc(N=Cc2cc(Cc3ccccc3Cl)cc([N+](=O)[O-])c2O)cc1OC | -28 | -64 | 3 | 72* | 4 | +
S=c1[nH]cc(-c2ccccc2)n1-c1ccccc1 | -12 | -6 | 11 | 75* | -3 | i
Cc1ccc(C(=O)CSc2nc3cc4c(cc3cc2C)OCO4)cc1 | nt | nt | 7 | -23 | nt | nt
O=C(Nc1ccc(F)c(F)c1)c1nc2ncccn2n1 | nt | nt | 16 | -26 | nt | nt
CCN(Cc1ccccc1)C(c1cc2cc(C)cc(C)c2[nH]c1=O)c1nnnn1CCOC (stereo not drawn) | -18 | -18 | 18 | 73*! | -3 | i
COc1ccc2[nH]c3c(N4CCN(Cc5ccc6c(c5)OCO6)CC4)ncnc3c2c1 | -14 | -382 | 60* | -80 | -3 | nt
Cc1ccc(-n2ncc3c(=O)n(CC(=O)N4c5ccccc5CCc5ccccc54)cnc32)cc1 | nt | nt | 8 | 7 | nt | nt
Cc1cc(Oc2ccccc2)nc(NCc2ccccc2)n1 | -9 | 12 | 11 | 66* | -2 | +
Clc1ccc(-c2ccc(/C=N/Nc3cc(N4CCOCC4)nc(N4CCOCC4)n3)o2)cc1 | -10 | -57 | 5 | 108* | 0 | +
O=C1NC(c2ccc(Cl)cc2)C(C(=O)c2ccco2)=C1O (stereo not drawn) | nt | nt | 9 | -2 | nt | nt
CCNC(=S)N(Cc1ccccc1)Cc1cc2cc(CC)ccc2[nH]c1=O | nt | nt | 5 | -12 | nt | nt
CSc1n[nH]c(NCc2ccc(Cl)cc2)n1 | -14 | -17 | 4 | 6 | -3 | nt
Cc1cc(C)c(C(=O)/C=C/C=C/c2ccccc2)c(=O)[nH]1 | -4 | 2 | 7 | -4 | -3 | nt
O=C(O)c1nn(CC(=O)N(C2CCCCC2)C2CCCCC2)c(=O)c2ccccc12 | -10 | 3 | 4 | 83* | 0 | +
CC(C)Sc1nc2sc3c(c2c2nnc(SCC(=O)NCc4ccco4)n12)CCCC3 | -10 | i | 11 | 58 | 2 | i
Cc1cc(N2CCN(Cc3cn(C)nc3-c3cccc(Cl)c3)CC2)cc(C)n1 | -21 | -17 | 8 | -35 | 6 | nt
COc1ccc2[nH]c3c(NCCN(C(C)C)C(C)C)ncnc3c2c1 | -13 | -376 | 7 | -23 | -5 | nt
Cn1c(=O)c2c(nc(SCC(=O)c3cccs3)n2Cc2ccc(F)cc2)n(C)c1=O | -15 | 6 | 33 | 75* | 1 | i
Cc1ccc(C(C)C)c(OCCn2c(=O)oc3ccccc32)c1 | -18 | 11 | 12 | 61* | -1 | i
COC(=O)n1c(=S)oc2cc(Cl)ccc21 | -11 | 12 | 2 | 43 | -2 | nt
O=C(COc1ccccc1)Nc1ccccc1N1CCN(c2ccccc2)CC1 | -30 | 1 | 8 | 73* | -4 | +
SMILES | Furin inh | Calpain2 inh | EP2 antag | EP2 mod | Efa HMGR inh | EP2 confirm
CC1=NN(c2ccc(Cl)cc2)C(=O)/C1=C\c1cccn1-c1ccc(S(N)(=O)=O)cc1 | -16 | -30 | 28 | -13 | 7 | nt
CCn1c(=O)c(C(=O)Nc2cccc(C)c2C)c(O)c2ccccc21 | nt | nt | 10 | 3 | nt | nt
CC(C)n1nccc1C(=O)NCc1nc(-c2ccccc2Cl)no1 | nt | nt | 9 | -63 | nt | nt
CNc1oc(-c2ccccc2)nc1C#N | -51 | i | 12 | 6 | 0 | nt
COc1ccc(C(=O)c2cnc3ccccc3c2-c2ccccc2)cc1 | -5 | 13 | 7 | 92* | -6 | +
C[C@H](Cn1nnc2ccccc21)NC(=O)c1cscn1 | nt | nt | 5 | -7 | nt | nt

Bioassay records: PubChem BioAssay, several laboratories
